# Assay results published in ChEMBL document CHEMBL2218924, “A broad activity screen in support of a chemogenomic map for kinase signalling research and drug discovery” (Biochem J, 2013).
# What was measured:
# [1] = target: T1, CDK9/cyclin T1 (Homo sapiens) (UniProt O60563+P50750); settings: at 1 µM
# [2] = target: T1, CDK9/cyclin T1 (Homo sapiens); settings: at 10 µM
# [3] = target: T2, Serine/threonine-protein kinase Chk1 (Homo sapiens) (UniProt O14757); settings: at 1 µM
# T2 sequence (whole entry): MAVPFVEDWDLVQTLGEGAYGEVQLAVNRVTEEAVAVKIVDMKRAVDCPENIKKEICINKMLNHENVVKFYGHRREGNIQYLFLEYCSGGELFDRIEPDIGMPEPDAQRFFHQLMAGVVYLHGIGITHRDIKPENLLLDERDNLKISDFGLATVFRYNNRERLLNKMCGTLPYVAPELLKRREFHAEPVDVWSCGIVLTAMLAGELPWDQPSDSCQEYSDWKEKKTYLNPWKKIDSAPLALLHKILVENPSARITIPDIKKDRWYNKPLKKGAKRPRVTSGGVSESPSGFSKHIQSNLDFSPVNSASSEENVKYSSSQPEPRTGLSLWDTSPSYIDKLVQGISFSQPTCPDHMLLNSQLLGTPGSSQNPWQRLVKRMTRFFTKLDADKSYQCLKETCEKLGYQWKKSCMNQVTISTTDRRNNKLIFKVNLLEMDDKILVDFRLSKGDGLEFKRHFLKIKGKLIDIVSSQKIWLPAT
# [4] = target: Serine/threonine-protein kinase Chk2 (Homo sapiens) (UniProt O96017); settings: at 1 µM
# [5] = target: Serine/threonine-protein kinase Chk2 (Homo sapiens) (UniProt O96017); settings: at 10 µM
# [6] = target: Dual specificity protein kinase CLK3 (Homo sapiens) (UniProt P49761); settings: at 10 µM
# [7] = target: T2, Serine/threonine-protein kinase Chk1 (Homo sapiens); settings: at 10 µM
# [8] = target: Casein kinase I isoform delta (Homo sapiens) (UniProt P48730); settings: at 1 µM
# [9] = target: Casein kinase I isoform delta (Homo sapiens) (UniProt P48730); settings: at 10 µM
# [10] = target: T3, Casein kinase II (Homo sapiens) (UniProt P67870+P68400+P19784); settings: at 1 µM
# [11] = target: T3, Casein kinase II (Homo sapiens); settings: at 10 µM
# [12] = target: Casein kinase II subunit alpha' (Homo sapiens) (UniProt P19784); settings: at 10 µM
# [13] = target: Dual specificity protein kinase CLK2 (Homo sapiens) (UniProt P49760); settings: at 1 µM
# [14] = target: Dual specificity protein kinase CLK2 (Homo sapiens) (UniProt P49760); settings: at 10 µM
# [15] = target: Dual specificity protein kinase CLK3 (Homo sapiens) (UniProt P49761); settings: at 1 µM
# [16] = target: Casein kinase I isoform gamma-1 (Homo sapiens) (UniProt Q9HCP0); settings: at 10 µM
# [17] = target: Tyrosine-protein kinase CSK (Homo sapiens) (UniProt P41240); settings: at 1 µM
# [18] = target: Casein kinase I isoform gamma-1 (Homo sapiens) (UniProt Q9HCP0); settings: at 1 µM
# [19] = target: Tyrosine-protein kinase CSK (Homo sapiens) (UniProt P41240); settings: at 10 µM
# [20] = target: Casein kinase II subunit alpha' (Homo sapiens) (UniProt P19784); settings: at 1 µM
# Sequence of Serine/threonine-protein kinase Chk2 (Homo sapiens) (O96017 whole entry): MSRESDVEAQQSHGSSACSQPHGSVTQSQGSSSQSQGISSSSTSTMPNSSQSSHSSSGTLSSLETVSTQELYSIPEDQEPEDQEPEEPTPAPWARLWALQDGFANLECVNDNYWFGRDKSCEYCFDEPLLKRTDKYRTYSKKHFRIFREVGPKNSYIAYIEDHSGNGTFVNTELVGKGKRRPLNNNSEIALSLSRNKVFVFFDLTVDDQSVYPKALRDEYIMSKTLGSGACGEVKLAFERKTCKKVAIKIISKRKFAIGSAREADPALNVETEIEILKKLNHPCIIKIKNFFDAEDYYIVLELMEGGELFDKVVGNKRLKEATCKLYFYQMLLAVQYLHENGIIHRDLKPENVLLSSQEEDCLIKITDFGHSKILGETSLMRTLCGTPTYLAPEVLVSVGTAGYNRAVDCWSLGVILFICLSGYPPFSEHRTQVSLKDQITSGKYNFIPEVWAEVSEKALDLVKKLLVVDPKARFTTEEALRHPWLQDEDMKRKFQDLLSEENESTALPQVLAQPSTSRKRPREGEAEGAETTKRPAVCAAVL
# Sequence of Casein kinase I isoform delta (Homo sapiens) (P48730 whole entry, looked up, canonical isoform): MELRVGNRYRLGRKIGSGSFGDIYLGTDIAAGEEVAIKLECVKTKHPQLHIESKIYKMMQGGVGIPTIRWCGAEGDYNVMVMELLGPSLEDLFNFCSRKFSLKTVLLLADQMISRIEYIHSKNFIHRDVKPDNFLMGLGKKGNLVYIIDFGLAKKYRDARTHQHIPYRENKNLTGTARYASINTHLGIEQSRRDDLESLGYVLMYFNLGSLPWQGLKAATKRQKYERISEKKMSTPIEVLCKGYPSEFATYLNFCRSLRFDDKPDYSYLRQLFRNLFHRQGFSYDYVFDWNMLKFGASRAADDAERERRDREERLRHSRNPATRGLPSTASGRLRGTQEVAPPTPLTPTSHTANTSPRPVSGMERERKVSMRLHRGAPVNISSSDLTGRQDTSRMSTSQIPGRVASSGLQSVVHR
# Sequence of Dual specificity protein kinase CLK3 (Homo sapiens) (P49761 whole entry, looked up, canonical isoform): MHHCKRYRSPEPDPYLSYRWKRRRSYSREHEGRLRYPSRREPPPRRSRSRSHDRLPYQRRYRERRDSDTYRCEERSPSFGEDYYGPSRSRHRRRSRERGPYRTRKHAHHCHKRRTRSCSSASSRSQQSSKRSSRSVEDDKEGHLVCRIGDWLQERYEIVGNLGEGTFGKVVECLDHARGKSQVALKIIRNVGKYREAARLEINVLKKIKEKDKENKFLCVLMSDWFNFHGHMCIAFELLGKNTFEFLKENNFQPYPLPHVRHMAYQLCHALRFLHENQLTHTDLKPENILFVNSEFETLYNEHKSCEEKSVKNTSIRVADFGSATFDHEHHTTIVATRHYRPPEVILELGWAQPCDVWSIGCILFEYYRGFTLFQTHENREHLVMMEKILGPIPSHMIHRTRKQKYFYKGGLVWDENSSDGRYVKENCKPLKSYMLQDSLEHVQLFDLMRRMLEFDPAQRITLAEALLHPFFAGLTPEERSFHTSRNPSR
# Sequence of Casein kinase I isoform gamma-1 (Homo sapiens) (Q9HCP0 whole entry, looked up, canonical isoform): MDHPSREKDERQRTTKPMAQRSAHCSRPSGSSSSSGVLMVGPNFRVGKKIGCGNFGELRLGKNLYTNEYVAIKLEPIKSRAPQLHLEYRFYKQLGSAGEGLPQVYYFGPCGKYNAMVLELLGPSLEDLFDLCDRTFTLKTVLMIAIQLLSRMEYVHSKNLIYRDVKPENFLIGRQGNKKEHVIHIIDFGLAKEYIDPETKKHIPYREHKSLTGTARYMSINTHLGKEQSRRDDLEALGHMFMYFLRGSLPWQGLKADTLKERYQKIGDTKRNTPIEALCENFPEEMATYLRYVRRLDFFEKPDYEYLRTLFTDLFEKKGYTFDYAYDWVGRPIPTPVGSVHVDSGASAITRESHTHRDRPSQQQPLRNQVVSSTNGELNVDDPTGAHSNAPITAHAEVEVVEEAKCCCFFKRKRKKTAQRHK
# Sequence of Tyrosine-protein kinase CSK (Homo sapiens) (P41240 2-450 limits assumed): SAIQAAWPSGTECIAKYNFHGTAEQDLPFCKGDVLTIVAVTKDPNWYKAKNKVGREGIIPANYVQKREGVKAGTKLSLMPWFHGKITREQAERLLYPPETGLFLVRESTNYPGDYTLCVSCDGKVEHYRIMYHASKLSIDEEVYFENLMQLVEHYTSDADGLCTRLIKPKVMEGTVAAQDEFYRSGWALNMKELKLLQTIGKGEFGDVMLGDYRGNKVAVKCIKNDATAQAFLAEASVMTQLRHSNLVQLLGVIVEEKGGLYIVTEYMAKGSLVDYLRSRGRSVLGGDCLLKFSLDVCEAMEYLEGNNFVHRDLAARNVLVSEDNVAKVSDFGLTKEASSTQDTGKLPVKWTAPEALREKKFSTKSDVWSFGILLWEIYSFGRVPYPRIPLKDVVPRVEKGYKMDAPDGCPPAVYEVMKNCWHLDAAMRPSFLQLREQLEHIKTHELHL
# Sequence of Dual specificity protein kinase CLK2 (Homo sapiens) (P49760 whole entry, looked up): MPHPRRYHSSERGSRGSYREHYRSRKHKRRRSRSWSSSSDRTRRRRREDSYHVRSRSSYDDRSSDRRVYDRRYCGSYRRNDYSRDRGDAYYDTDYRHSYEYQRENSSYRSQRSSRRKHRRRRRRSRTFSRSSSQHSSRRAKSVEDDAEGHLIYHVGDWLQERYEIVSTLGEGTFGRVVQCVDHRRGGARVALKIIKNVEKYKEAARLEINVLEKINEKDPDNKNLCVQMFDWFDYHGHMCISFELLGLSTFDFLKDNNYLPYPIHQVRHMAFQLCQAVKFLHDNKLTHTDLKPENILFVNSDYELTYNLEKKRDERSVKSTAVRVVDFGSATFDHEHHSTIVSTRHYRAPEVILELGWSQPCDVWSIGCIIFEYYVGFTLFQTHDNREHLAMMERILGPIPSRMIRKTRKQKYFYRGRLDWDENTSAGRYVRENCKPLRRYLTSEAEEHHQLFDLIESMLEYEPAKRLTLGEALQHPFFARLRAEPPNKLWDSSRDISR
# Sequence of Casein kinase II subunit alpha' (Homo sapiens) (P19784 whole entry, looked up): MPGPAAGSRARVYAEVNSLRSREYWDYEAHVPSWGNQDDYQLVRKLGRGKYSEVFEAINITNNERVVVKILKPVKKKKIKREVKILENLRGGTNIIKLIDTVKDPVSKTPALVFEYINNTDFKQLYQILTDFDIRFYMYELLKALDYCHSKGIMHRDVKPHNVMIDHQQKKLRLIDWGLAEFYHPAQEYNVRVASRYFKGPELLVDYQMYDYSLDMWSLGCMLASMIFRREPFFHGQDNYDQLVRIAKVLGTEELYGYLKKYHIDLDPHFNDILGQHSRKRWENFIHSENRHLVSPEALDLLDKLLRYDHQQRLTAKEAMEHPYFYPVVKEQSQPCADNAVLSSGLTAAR
# T3 sequence (P19784 whole entry, looked up): as above
# T3 sequence (P67870 whole entry, looked up): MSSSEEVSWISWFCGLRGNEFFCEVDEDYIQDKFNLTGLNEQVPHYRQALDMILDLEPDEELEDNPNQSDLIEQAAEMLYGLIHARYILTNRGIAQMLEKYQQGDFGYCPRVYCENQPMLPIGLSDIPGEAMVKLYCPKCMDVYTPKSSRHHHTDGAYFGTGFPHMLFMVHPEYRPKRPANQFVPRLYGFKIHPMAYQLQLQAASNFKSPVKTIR
# T3 sequence (P68400 whole entry, looked up): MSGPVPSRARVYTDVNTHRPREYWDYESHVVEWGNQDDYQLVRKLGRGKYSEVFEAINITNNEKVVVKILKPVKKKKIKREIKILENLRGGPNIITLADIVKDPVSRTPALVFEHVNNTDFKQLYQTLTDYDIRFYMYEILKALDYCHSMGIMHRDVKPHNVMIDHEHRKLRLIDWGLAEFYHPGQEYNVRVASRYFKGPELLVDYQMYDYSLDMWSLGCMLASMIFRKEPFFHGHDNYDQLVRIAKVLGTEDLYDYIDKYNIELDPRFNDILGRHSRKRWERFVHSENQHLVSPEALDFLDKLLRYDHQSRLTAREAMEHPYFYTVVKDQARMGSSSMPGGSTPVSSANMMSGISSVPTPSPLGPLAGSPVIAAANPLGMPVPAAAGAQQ
SMILES,residual activity [1] [%],residual activity [2] [%],residual activity [3] [%],residual activity [4] [%],residual activity [5] [%],residual activity [6] [%],residual activity [7] [%],residual activity [8] [%],residual activity [9] [%],residual activity [10] [%],residual activity [11] [%],residual activity [12] [%],residual activity [13] [%],residual activity [14] [%],residual activity [15] [%],residual activity [16] [%],residual activity [17] [%],residual activity [18] [%],residual activity [19] [%],residual activity [20] [%]
O=C1Cc2c([nH]c3ccc([N+](=O)[O-])cc23)-c2ccccc2N1,1,2,39,3,1,82,–,–,–,–,–,–,–,–,–,–,–,–,–,–
CN(C)S(=O)(=O)c1ccc2c(c1)/C(=C/c1cc3c([nH]1)CCCC3)C(=O)N2,92,93,77,35,–,28,73,92,71,95,100,94,69,71,39,–,–,–,–,–
COc1ccc2c(c1)c(C1=C(c3c[nH]c4ccccc34)C(=O)NC1=O)cn2CCCN(C)C,29,4,67,34,9,45,41,79,76,–,111,–,14,2,59,96,–,–,–,–
O=S(=O)(NCCNC/C=C/c1ccc(Br)cc1)c1cccc2cnccc12,72,41,81,81,27,–,44,–,–,–,–,–,–,68,79,–,100,–,–,–
COc1cc2nccc(Oc3ccc(NC(=S)NC(=O)c4ccccc4C)cc3)c2cc1OC,92,89,83,48,23,46,–,85,62,83,100,91,–,–,66,63,96,91,69,–
N#C/C(=C1/Nc2ccccc2S1)c1ccnc(NCCc2cccnc2)n1,8,3,97,80,48,6,84,52,8,58,15,15,29,13,39,29,–,77,–,41
CC(C)(C)n1nc(Cc2cccc3ccccc23)c2c(N)ncnc21,101,65,86,96,48,32,102,40,3,–,–,72,94,42,95,–,82,–,20,118
CCCCc1c(-c2ccc(O)cc2)[nH]c2nccnc12,7,7,91,31,10,52,100,81,52,99,92,87,64,47,83,61,–,75,–,–
O=C1C(Cl)=C(N2C(=O)CCC2=O)C(=O)c2ccccc21,86,87,94,88,84,79,87,91,85,99,100,98,102,80,89,–,–,–,–,100
Cc1cc(C)c(/C=C2\C(=O)Nc3ccccc32)[nH]1,100,78,72,18,3,11,38,13,2,–,–,–,49,37,80,–,–,–,–,–
O=C(O)/C=C/c1cc(Br)c(Br)c(Br)c1Br,69,13,107,59,33,52,97,56,12,12,-8,5,102,49,79,76,–,103,–,33
O=c1cc(N2CCOCC2)oc2c1ccc1ccccc12,95,70,90,111,93,–,93,98,86,18,-1,5,98,45,91,94,103,100,–,56
Nc1n[nH]c2nc3ccccc3nc12,59,36,90,82,61,71,79,75,34,85,62,–,84,52,88,69,–,79,–,–
Nc1ncnc2c1cnn2-c1ccccc1,102,73,91,92,–,99,83,85,36,87,36,58,–,–,87,99,–,98,–,–
COc1cc2c(cc1OC)-c1n[nH]c(Nc3cccc(F)c3)c1C2,99,50,72,82,70,48,75,76,39,82,106,–,108,68,59,73,80,–,29,–
CCN(CC)CCNC(=O)c1c(C)[nH]c(/C=C2\C(=O)Nc3ccc(Cl)cc32)c1C,48,13,24,6,1,4,3,23,5,–,–,47,9,1,77,14,–,64,–,–
Nc1ncnc2[nH]nc(Nc3ccc(F)cc3)c12,80,36,–,73,59,–,60,42,7,104,–,73,109,68,–,66,90,–,65,104
Nc1nc(Nc2ccc(S(N)(=O)=O)cc2)nn1C(=O)c1c(F)cccc1F,0,0,82,52,11,0,31,100,–,111,97,99,40,9,20,–,99,–,100,104
Cn1sc(=O)n(Cc2ccccc2)c1=O,93,79,88,71,67,74,90,81,84,85,90,–,–,–,64,89,92,96,90,–
CCCC(=O)Oc1ccc2[nH]c(C(=O)c3cc4ccccc4[nH]3)cc2c1,108,88,79,93,97,–,89,87,101,86,106,98,122,101,81,92,101,90,100,132
Nc1ncnc2c1c(-c1ccc(Oc3ccccc3)cc1)cn2C1CCCC1,99,96,83,79,24,6,113,56,8,79,105,86,112,88,82,73,0,88,-1,118
O=c1cc(N2CCNCC2)oc2c(-c3ccccc3)cccc12,79,42,83,90,91,100,85,88,85,79,52,90,90,93,81,97,–,97,–,–
O=C(c1cc2cc(O)ccc2[nH]1)c1cc2cc(O)ccc2[nH]1,26,4,76,60,22,4,47,74,37,–,–,72,32,5,69,10,–,50,–,–
O=C1NC(=O)C(c2cn(CCCn3ccnc3)c3ccccc23)=C1Nc1ccccc1,14,3,75,–,–,36,37,–,75,–,–,–,8,2,55,–,107,–,78,–
O=C1NC(=O)c2c1c1c3ccccc3[nH]c1n1cncc21,70,59,18,23,8,53,14,15,9,60,21,21,51,46,70,40,97,58,58,81
O=C(c1ccccc1)c1ccc(N2CCOCC2)cc1O,89,47,86,86,–,–,90,88,92,88,113,–,–,–,89,100,–,86,84,122
